Results from PubChem BioAssay (NCATS).
Several values for one entry are separate records, joined by “and”; a condition that tells them apart may be missing. Identical values can stand only once. Inconclusive results are not listed. Activity calls are given as the source filed them. Unless noted, no rule for the calls is given here.

Legend:
[1] = qHTS Assay for Identifying Gametocytocidal Compounds (AID 743244; active = well fitted curve in the direction sought with a large enough effect; an effect the other way counts as inactive or inconclusive; also: potency is read from the fitted curve at half-maximal effect;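 as to max response: % is scaled to controls: 0 for no effect and ±100 for the full control effect; actives lower the fluorescent signal which means gametocytes are killed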); conditions: P. falciparum 3D7 stage III-V gametocytes, alamarBlue, 72 h; max response: stronger effect = lower value
Method in brief: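 In this qHTS viability screen, late-stage 3D7 gametocytes are incubated with compound for 72 h, then with alamarBlue for 24 h; reduced resorufin fluorescence marks killing.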

[2] = qHTS profiling for inhibitors of Plasmodium falciparum (3D7) proliferation (AID 743322);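 also: infected erythrocytes exposed to compound for 72 h before lysis; 100% = DMSO vehicle wells and 0% = 0.29 µM artemisinin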; conditions: P. falciparum 3D7 proliferation; at 28.7 µM (top of the series) unless noted
Method in brief: (§1)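 Parasite DNA was quantified by SYBR Green I fluorescence (ex 485, em 535 nm) after overnight lysis in saponin/Triton buffer at room temperature. Cultures at 0.3% parasitemia and 2.5% hematocrit were first exposed to compound for 72 h at 37 C; signals were normalised to artemisinin (0.29 uM) and vehicle wells.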

[3] = qHTS profiling for inhibitors of Plasmodium falciparum (DD2) proliferation (AID 743323); conditions: lower = more inhibition; at 28.7 µM (top of the series) unless noted
Method in brief: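 1536-well qHTS; infected RBCs 0.3% parasitemia/2.5% Hct final; cpd 72 h 37 C 5% CO2; lysis buffer + SYBR Green I, o/n RT dark; FI 485/535; norm. to 0.29 uM artemisinin and DMSO, plate-stack corrected.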

[4] = qHTS profiling for inhibitors of Plasmodium falciparum (HB3) proliferation (AID 743324; active = well fitted curve in the direction sought with a large enough effect; an effect the other way counts as inactive or inconclusive;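 also: 100% = DMSO vehicle wells and 0% = artemisinin-treated control wells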); conditions: Plasmodium falciparum HB3 blood-stage proliferation; at 28.7 µM (top of the series) unless noted
Method in brief: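 SYBR Green fluorescence (485 ex/535 em) of lysed cultures, incubated overnight at room temperature in the dark, quantifies parasite DNA. Infected erythrocytes at 0.3% parasitemia and 2.5% hematocrit were exposed 72 h; values normalized to DMSO and 0.29 uM artemisinin controls.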

[5] = qHTS profiling of the MIPE4 collection as inhibitors of Plasmodium falciparum (3D7) proliferation (AID 743344);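 also: scaled between DMSO vehicle wells and 0.29 µM artemisinin as full inhibition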; conditions: P. falciparum 3D7 in erythrocytes, SYBR Green DNA fluorescence, 72 h; at 28.5 µM (top of the series) unless noted
Method in brief: as §1

[6] = qHTS profiling of the MIPE4 collection as inhibitors of Plasmodium falciparum (DD2) proliferation (AID 743345); conditions: P. falciparum Dd2 in erythrocytes, SYBR Green DNA, 72 h; at 28.5 µM (top of the series) unless noted
Method in brief: as §1

[7] = qHTS profiling of the MIPE4 collection as inhibitors of Plasmodium falciparum (DD2) proliferation (Rep 2) (AID 743346); conditions: P. falciparum Dd2 in erythrocytes, SYBR Green DNA, 72 h; at 28.5 µM (top of the series) unless noted
Method in brief: as §1

[8] = qHTS profiling of the MIPE4 collection as inhibitors of Plasmodium falciparum (HB3) proliferation (AID 743347);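 also: plate controls were DMSO vehicle wells for no effect and artemisinin wells for full effect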; conditions: P. falciparum HB3 in erythrocytes, SYBR Green DNA, 72 h; at 28.5 µM (top of the series) unless noted
Method in brief: as §1

| Structure (SMILES) | max response [1] | remaining parasite growth % (stronger effect = lower value) [2] | activity, percent of control [3] | remaining proliferation (% of control), lower = more inhibition [4] | parasite growth, % of DMSO control [5] | parasite growth remaining, % of DMSO control (lower = more inhibition) [6] | parasite growth, % of control (lower = inhibition) [7] | growth, % of control [8] | Potency [1] |
| --- | --- | --- | --- | --- | --- | --- | --- | --- | --- |
| Cc1ccccc1C(C(=O)NC1CCCC1)N(C(=O)Cn1cnc2ccccc21)c1cccc(F)c1 (stereo not drawn) | -12.2% (inactive) | 45.1% | 58.9% | 34.4% | 72.9% | 65.6% | 38% | 97.9% | – |
| CCc1cncnc1N1CCN(Cc2nc3ccc(C(F)(F)F)cc3[nH]2)CC1 | 8.68% (inactive) | 24.3% | 20.3% | 14% | 19.6% | 33% | 27.9% | 15.6% | – |
| CS(=O)(=O)c1ccc(C(=O)Nc2ccc(Cl)c(-c3ccccn3)c2)c(Cl)c1 | 15% (inactive) | 105% | 101% | 103% | 66.9% | 93.4% | 97% | 92.4% | – |
| CN([C@@H](Cc1ccc(OS(=O)(=O)c2cccc3cnccc23)cc1)C(=O)N1CCN(c2ccccc2)CC1)S(=O)(=O)c1cccc2cnccc12 | – | 0.0531% and -0.942% | 0.806% and 0.455% | -0.274% and -0.52% | 5.27% | 6.98% | 12.9% | 4.99% | 18.7 µM (active) |
| CC(C)OC(=O)C1=CN(C(=O)c2ccc(F)c(F)c2)CC(C)(C)c2c1[nH]c1ccccc21 | 18.7% (inactive) | 15.1% | 36.4% | 29.3% | 51.5% | 44.6% | 66.4% | 46.5% | – |
| COc1ccccc1[C@H](c1cccc2ccccc12)[C@@](C)(C#N)C(=O)N1CCC(c2cccc(C(F)(F)F)c2)CC1 | -0.358% (inactive) | 1.65% | 1.44% | 0.956% | 5.47% | 8.96% | 9.97% | 6.38% | – |
| Cc1[nH]c(=O)c(C#N)cc1-c1ccc2nccn2c1 | -5.81% (inactive) and 18.1% (inactive) | 105% | 98.1% | – | 50.3% | 93.1% | 113% | 68.7% | – |
| Cc1cc(C=c2sc3nc4ccccc4n3c2=O)c(C)n1-c1ccccc1 | 11.9% (inactive) | 37.9% | 101% | 116% | 84.9% | 93.2% | 73% | 424% | – |
| CCC(C)n1ncn(-c2ccc(N3CCN(c4ccc(OC[C@H]5CO[C@](Cn6cncn6)(c6ccc(Cl)cc6Cl)O5)cc4)CC3)cc2)c1=O (stereo partly drawn) | 3.11% (inactive) | 3.74% | 7.7% | 2.67% | 5.41% | 8.47% | 37.4% | 4.47% | – |
| C[C@@H]1CN(Cc2ccc(F)cc2)[C@@H](C)CN1C(=O)c1cc2c(C(=O)C(=O)N(C)C)cn(C)c2cc1Cl | 12.3% (inactive) | 69.2% | 79.8% | – | 49.5% | 83.2% | 48.6% | 47.5% | – |
